PubChem BioAssay (Tox21)
Records with an inconclusive call do not appear. Calls of active or inactive are those of the source. Unless noted, calls follow the shape of the dose curve; as a rule, active = well fitted curve in the direction sought with a large enough effect in the repeat runs; inconclusive = weak or mixed curves; inactive = flat fitted curve, though single readings scatter.

Experiments:
[1] = qHTS assay to test for compound auto fluorescence at 535 nm (green) in HEK293 cells (AID 720680)
[2] = qHTS assay to test for compound auto fluorescence at 460 nm (blue) in HEK293 cell free culture (AID 720681)
Method in brief: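 Test compounds were pinned into cell-free culture medium (DMEM with 10% FBS) and fluorescence was read directly at Ex/Em 405/460 nm. Signals were expressed as fluorescence equivalents of triamterene, with DMSO vehicle as control.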

[3] = qHTS assay to test for compound auto fluorescence at 535 nm (green) in HEK293 cell free culture (AID 720682)
Method in brief: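 Green-channel intensity (Ex/Em 485/535 nm) was recorded from compound-treated wells containing only DMEM with 10% FBS. Fluorescein provided the equivalency standard.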

[4] = qHTS assay to test for compound auto fluorescence at 460 nm (blue) in HepG2 cell free culture (AID 720685)
Method in brief: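 Cell-free plates of MEM plus 10% FBS received 23 nL compound or DMSO vehicle; blue-channel (405/460 nm) intensity scored against triamterene as reference fluorophore.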

[5] = qHTS assay to test for compound auto fluorescence at 535 nm (green) in HepG2 cell free culture (AID 720686); also: potency is read from the fitted curve at half-maximal effect
[6] = qHTS assay to test for compound auto fluorescence at 460 nm (blue) in HepG2 cells (AID 720687); also: potency is read from the fitted curve at half-maximal effect
Method in brief: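 Cells (2,000/well in MEM with 10% FBS) attached overnight at 37 C, then were exposed to compound or DMSO for 1 hr at 37 C, 5% CO2. Fluorescence read at Ex/Em 405/460 nm, expressed as triamterene-equivalent signal.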

[7] = target: Glucocorticoid receptor (Homo sapiens) (UniProt P04150); test: qHTS assay to identify small molecule agonists of the glucocorticoid receptor (GR) signaling pathway (AID 720691; active = well fitted activation curve with a large enough effect in the signal ratio in the repeat runs, not every such curve was filed as active; the % refers to the signal ratio; also: potency is read from the fitted curve at half-maximal effect); conditions: GR-bla HeLa, beta-lactamase reporter ratio, 18 h; activation: at 62.4 µM (top of the series)
Method in brief: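 Steps: seed GR-bla HeLa cells, incubate 4 h at 37 C/5% CO2; pin-transfer DMSO-dissolved compounds; incubate 18 h at 37 C; add LiveBLAzer B/G FRET substrate; after 2 h at room temperature, measure fluorescence.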

[8] = qHTS assay to test for compound auto fluorescence at 590 nm (red) in HEK293 cell free culture (AID 720683)
Method in brief: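 Tox21 10K library compounds were pinned into cell-free DMEM with 10% FBS and fluorescence was read at excitation 540 nm. Activity is expressed as Rose Bengal sodium equivalency.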

[9] = target: Glucocorticoid receptor (Homo sapiens) (UniProt P04150); test: qHTS assay to identify small molecule antagonists of the glucocorticoid receptor (GR) signaling pathway (AID 720692; active = well fitted inhibition curve with a large enough effect in the signal ratio in the repeat runs, not every such curve was filed as active; the % refers to the signal ratio)
Method in brief: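 Antagonism was scored as loss of dexamethasone-driven (5 nM final) reporter signal in HeLa cells bearing a glucocorticoid response element–beta-lactamase construct, after 18 h compound exposure at 37 C and 2 h FRET substrate loading.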

[10] = qHTS assay to test for compound auto fluorescence at 590 nm (red) in HepG2 cell free culture (AID 720684)
Method in brief: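 Ex 540 / Em 590 nm read of compound in cell-free MEM (10% FBS). Rose Bengal sodium reference.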
% is scaled to controls: 0 for no effect and ±100 for the full control effect; tags tell the direction and shape of the fitted curve or compound fluorescence and quenching.

Sequence of Glucocorticoid receptor (Homo sapiens) (P04150 whole entry, looked up): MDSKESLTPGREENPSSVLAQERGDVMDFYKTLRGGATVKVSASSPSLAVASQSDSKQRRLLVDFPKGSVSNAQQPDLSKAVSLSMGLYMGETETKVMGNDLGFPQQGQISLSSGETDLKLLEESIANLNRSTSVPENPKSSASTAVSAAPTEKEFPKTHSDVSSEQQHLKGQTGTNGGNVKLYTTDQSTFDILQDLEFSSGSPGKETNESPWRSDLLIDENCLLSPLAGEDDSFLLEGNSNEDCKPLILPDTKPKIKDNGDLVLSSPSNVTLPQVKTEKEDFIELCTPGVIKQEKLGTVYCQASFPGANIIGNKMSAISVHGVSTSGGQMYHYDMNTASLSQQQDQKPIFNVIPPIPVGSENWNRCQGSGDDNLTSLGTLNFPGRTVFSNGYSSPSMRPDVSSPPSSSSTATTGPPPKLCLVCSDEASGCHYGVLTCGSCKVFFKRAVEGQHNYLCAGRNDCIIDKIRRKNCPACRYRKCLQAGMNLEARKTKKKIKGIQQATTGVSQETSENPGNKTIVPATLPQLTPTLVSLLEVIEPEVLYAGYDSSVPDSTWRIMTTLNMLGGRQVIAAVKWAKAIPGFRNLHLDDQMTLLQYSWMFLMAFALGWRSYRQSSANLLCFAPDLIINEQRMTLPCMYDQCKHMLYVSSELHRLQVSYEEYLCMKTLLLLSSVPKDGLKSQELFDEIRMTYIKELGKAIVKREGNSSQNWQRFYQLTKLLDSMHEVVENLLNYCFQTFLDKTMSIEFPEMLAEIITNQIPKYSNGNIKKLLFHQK

COc1cccc2c1C(=O)c1c(O)c3c(c(O)c1C2=O)C[C@@](O)(C(=O)CO)C[C@@H]3O[C@H]1C[C@H](N)[C@H](O[C@@H]2CCCCO2)[C@H](C)O1
inactive: outcome [1] | Potency [2] | outcome [3] | Potency [4] | Potency [5] | Potency [6]
active: Potency [7] 3.01 µM

O=C(Oc1cccc2cccnc12)c1ccccc1
inactive: outcome [1] | Potency [2] | outcome [3] | Potency [8] | Potency [4] | Potency [5] | Potency [6] | Potency [9]

CN1CCC(Nc2ncc3ncnc(Nc4ccc(F)c(Cl)c4)c3n2)CC1
active: Potency [6] 12.6 µM [fluorescent]
inactive: outcome [1] | outcome [3] | Potency [8] | Potency [10] | Potency [5]

CCC1=C[C@@H]2CN(C1)Cc1c([nH]c3ccccc13)[C@@](C(=O)OC)(c1cc3c(cc1OC)N(C)[C@H]1[C@@](O)(C(=O)OC)[C@H](OC(C)=O)[C@]4(CC)C=CCN5CC[C@]31[C@@H]54)C2
inactive: outcome [1] | Potency [2] | outcome [3] | Potency [8] | Potency [5] | Potency [6] | Potency [7]

Cc1c(C)c2c(c(C)c1OC(=O)CCC(=O)O)CC[C@@](C)(CCC[C@H](C)CCC[C@H](C)CCCC(C)C)O2
inactive: outcome [1] | Potency [2] | outcome [3] | Potency [8] | Potency [4] | Potency [5] | Potency [6]

CCCC(=O)OC[C@@H](OC(=O)CCC)[C@@H](OC(=O)CCC)[C@H](Cn1c2nc(=O)[nH]c(=O)c-2nc2cc(C)c(C)cc21)OC(=O)CCC
inactive: Potency [2] | Potency [8] | Potency [10] | Potency [4] | Potency [6]
active: Potency [5] 8.91 µM [fluorescent]

On1ccccc1=S
inactive: outcome [1] | Potency [2] | outcome [3] | Potency [8] | Potency [4] | Potency [5] | Potency [6] | Potency [7]

Nc1ccc2c3c(cccc13)-c1ccccc1-2
active: Potency [5] 39.8 µM [fluorescent]
inactive: Potency [8]

CCCCCCCC[N+](CCCCCCCC)(CCCCCCCC)CCCCCCCC
inactive: outcome [1] | Potency [2] | outcome [3] | Potency [8] | Potency [4] | Potency [5] | Potency [6]

CS(=O)(=O)CCNCc1ccc(-c2ccc3ncnc(Nc4ccc(OCc5cccc(F)c5)c(Cl)c4)c3c2)o1
inactive: outcome [1] | Potency [2] | outcome [3] | Potency [8] | Potency [5] | Potency [6]

CCCCCCCCCOC(=O)c1ccc(O)cc1
inactive: outcome [1] | Potency [2] | outcome [3] | Potency [8] | Potency [4] | Potency [5] | Potency [6]

CC(C)(C)C(=O)OCOC(=O)[C@@H]1N2C(=O)[C@@H](NC(=O)[C@H](N)c3ccccc3)[C@H]2SC1(C)C
inactive: fluorescence, % of fluorescein [1] -0.024% [at 18.6 µM] | fluorescence, % of fluorescent control [2] 0.0397% [at 18.6 µM] | activity change [3] 0.023% [at 18.6 µM] | fluorescence, % of fluorescent control [8] 0.0827% [at 18.6 µM] | fluorescence, % of fluorescent control [4] 0.014% [at 18.6 µM] | fluorescence, % of fluorescein control [5] -0.0041% [at 18.6 µM] | fluorescence, % of fluorescent control [6] 0.061% [at 18.6 µM]

Nc1ccccc1O
inactive: outcome [1] | Potency [2] | outcome [3] | Potency [8] | Potency [4] | Potency [5] | Potency [6] | Potency [7]

CCCC(c1cc(C(C)(C)C)c(O)cc1C)c1cc(C(C)(C)C)c(O)cc1C
inactive: outcome [1] | Potency [2] | outcome [3] | Potency [8] | Potency [4] | Potency [5] | Potency [6]

C/C=C(\C)C(=O)OCc1ccccc1
inactive: outcome [1] | Potency [2] | outcome [3] | Potency [8] | Potency [4] | Potency [5] | Potency [6] | Potency [7]

Cc1ccc(-n2nc(C(C)(C)C)cc2NC(=O)Nc2ccc(OCCN3CCOCC3)c3ccccc23)cc1
inactive: outcome [1] | Potency [2] | outcome [3] | Potency [8] | Potency [4] | Potency [5] | Potency [6]

COc1ccc(C(=O)/C(Br)=C\C(=O)O)cc1
inactive: outcome [1] | Potency [2] | outcome [3] | Potency [8] | Potency [4] | Potency [5] | Potency [6] | Potency [7] | Potency [9]

CC[C@H](c1ccc(O)cc1)[C@@H](CC)c1ccc(O)cc1
inactive: outcome [1] | Potency [2] | outcome [3] | Potency [8] | Potency [4] | Potency [5] | Potency [6] | Potency [7]

CCC(C)Nc1ccc(NC(C)CC)cc1 (stereo unspecified)
inactive: outcome [1] | Potency [2] | outcome [3] | Potency [8] | Potency [5] | Potency [6]

Cc1cc2c(cc1C(F)(F)F)N(C(=O)Nc1ccc(Oc3cccnc3C)nc1)CC2
inactive: outcome [1] | Potency [2] | outcome [3] | Potency [8] | Potency [4] | Potency [5] | Potency [6] | Potency [7] | Potency [9]

NNc1nc(-c2ccc([N+](=O)[O-])cc2)cs1
inactive: outcome [1] | Potency [2] | outcome [3] | Potency [8] | Potency [4] | Potency [5] | Potency [6]

CCCCCCCCCCn1cc[n+](CCCCCCCCCC)c1C
inactive: outcome [1] | Potency [2] | outcome [3] | Potency [8] | Potency [4] | Potency [5] | Potency [6]

NC(=O)CC[C@@H]1NC(=O)[C@H](Cc2ccccc2)NC(=O)[C@H](Cc2ccc(O)cc2)NC(=O)CCSSC[C@@H](C(=O)N2CCC[C@H]2C(=O)N[C@@H](CCCN=C(N)N)C(=O)NCC(N)=O)NC(=O)[C@H](CC(N)=O)NC1=O
inactive: outcome [1] | Potency [2] | outcome [3] | Potency [8] | Potency [4] | Potency [5] | Potency [6]
